In PubChem BioAssay AID1443 (Sanford-Burnham Center for Chemical Genomics, 2008):
Out of some 220,000 compounds screened, about 880 (0.4%) were called active.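 Rule for the calls: active = cell killing above 50% in the first pass at 4 µM, then a duplicate retest at 5 µM averaging 50% or more; inactive = the rest.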 The sample as a whole holds a higher share of actives than the screen did.

test: PPC-1 cell viability loss under TRAIL – PPC-1 cells, ATPLite luminescence, uHTS, TRAIL potentiator project, primary screen (AID 1443); details: PPC-1 cells + TRAIL, stronger effect = higher value; at 4 µM unless noted;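 note: plate controls were cells with TRAIL plus DMSO for no effect and medium-only wells lacking cells for full effect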

| Compound | cell killing (% activity) |
| --- | --- |
| COC(=O)C(=Nc1ccccc1)/C(C(=O)C(=O)N(C)c1ccccc1)=C(\O)c1ccc(Cl)cc1 | -15.5% (inactive) |
| Cc1ccc(-n2[nH]c(C)c(/C=N/NC(=O)c3cccc([N+](=O)[O-])c3)c2=O)cc1C | 60.3% (active) |
| Fc1ccccc1Cn1cnc(NC(=S)NCCc2ccccc2)n1 | 23.7% (inactive) |
| O=C(/C=C\c1cn(-c2ccccc2)nc1-c1cccs1)N1CCOCC1 | 5.8% (inactive) |
| COc1ccc(-c2ccnc(SCC(=O)N3CCOCC3)n2)cc1 | 20.6% (inactive) |
| COc1cc(C2C(N3C(=O)c4ccccc4C3=O)C(=O)N2c2ccc(C)c(C)c2)cc(OC)c1OC (stereo not given) | 0.4% (inactive) |
| COc1ccc(C(=O)/C=C/Nc2ccccn2)cc1 | 74.5% [at 5 µM] (active) |
| Oc1ccc(-c2[nH]ncc2-c2nc3ccccc3s2)c(O)c1 | 14.3% (inactive) |
| CC(C)CNC(=S)Nc1ccc(F)cc1 | 31.5% (inactive) |
| CCOC(=O)c1cc(C)nc(S(C)(=O)=O)c1C#N | 19.4% (inactive) |
| NCCCC[C@@H]1NC(=O)[C@H](CCC(=O)O)NC(=O)c2cc([N+](=O)[O-])cc(I)c2NCC[C@@H](C(N)=O)NC1=O | -6.5% (inactive) |
| O=C(O)/C=C/c1cn(-c2ccccc2)nc1-c1cccs1 | 15.1% (inactive) |
| CCOc1ccc(-c2ccc(SCC(=O)N3CCOCC3)nn2)cc1 | 56.9% [at 5 µM] (active) |
| COCc1nnc(NC(=O)c2ccc3c(c2)OCO3)s1 | 21.9% (inactive) |
| Cc1nc2cc(NC(=O)NC3CC3)ccc2n1C | 14.9% (inactive) |
| COc1ccc(NC(=O)C2=NNC(=O)CC2)cc1S(=O)(=O)N1CCCCC1 | 2.4% (inactive) |
| COc1cc(SC)ccc1C(=O)Nc1nc(C)cs1 | 96% [at 5 µM] (active) |
| O=C(O)/C(=C/c1cccnc1)NC(=O)c1ccccc1 | 9% (inactive) |
| COc1ccc(C(=O)ON=C2c3ccccc3-c3ccccc32)cc1OC | 8.6% (inactive) |
| CCCCSc1nnc2c(n1)OC=Nc1ccccc1-2 | 11.9% (inactive) |
| CC(C)n1cnc2c(Nc3cccc(Cl)c3)nc(N(CCO)CCCO)nc21 | 8.8% (inactive) |
| Cc1c(C2=CCN(S(=O)(=O)c3ccc(Cl)cc3)CC2)c2ccccc2n1C | 31.7% (inactive) |
| COc1ccccc1N1CCN(C(=O)c2ccc(Cl)c(S(=O)(=O)N3CCCC3)c2)CC1 | 0.9% (inactive) |
| Nc1nc(NCC2CCCO2)nc(Nc2ccccc2F)c1[N+](=O)[O-] (stereo not given) | 2.1% (inactive) |

| Compound | cell killing (% activity) |
| --- | --- |
| CNC(=O)NC(=O)C(OC(=O)c1cccc(S(=O)(=O)N2CCCCC2)c1)c1ccccc1 (stereo not given) | 8.9% (inactive) |
| O=C(COC(=O)c1ccc(Cl)nc1)NCc1ccc2c(c1)OCO2 | -2.9% (inactive) |
| Cc1[nH]n(-c2ccccc2)c(=O)c1/C=N/NC(=O)c1ccoc1C | 29.6% (inactive) |
| CCOC(=O)N1CCN(CC(=O)Nc2cc(C)nn2-c2nc3ccccc3s2)CC1 | -8.9% (inactive) |
| Cn1c(CC2Sc3ccccc3NC2=O)nnc1SCC(=O)c1ccc(Cl)cc1 (stereo not given) | 5.2% (inactive) |
| Cn1c(-c2ccco2)nc2cc3ccccc3cc21 | 89.2% [at 5 µM] (active) |
| O=c1c2cc(-c3ccccc3)sc2nc2n1N=C(c1cccs1)CS2 | 30.8% (inactive) |
| Cn1cnc([N+](=O)[O-])c1Sc1n[nH]c(N)n1 | -16.4% (inactive) |
| O=c1oc(/C=C/c2ccccc2)nc2ccccc12 | 53% [at 5 µM] (active) |
| Cc1noc(/C=C/c2ccco2)c1S(=O)(=O)N1CCC(C(=O)Nc2ccc(Cl)cn2)CC1 | 24.3% (inactive) |
| CC(CNC(=O)c1ccc(N)cc1)NC(=O)c1ccc(N)cc1 (stereo not given) | 15.7% (inactive) |
| CN1c2ccccc2-c2nc3ccccc3n2C1c1ccco1 (stereo not given) | 12% (inactive) |
| O=C(Oc1ccc(-c2nc(-c3ccccn3)no2)cc1)c1ccccc1 | 54.2% [at 5 µM] (active) |
| c1ccc(-c2cn3cccnc3n2)cc1 | 13.7% (inactive) |
| COc1ccc(OC)c(C(=O)c2ccc(Cl)cc2)c1 | -11.3% (inactive) |
| COc1ccc(-c2nc(SCC(=O)N3CCOCC3)n[nH]2)cc1 | 4.4% (inactive) |
| Cc1cc(C)c(C)c(S(=O)(=O)N[C@@H](C)C(=O)OC(C)C(=O)NC(N)=O)c1C (stereo not given in full) | 18.2% (inactive) |
| Nc1ccccc1SC(C[N+](=O)[O-])c1ccccc1 (stereo not given) | 6.4% (inactive) |
| Cc1ccccc1NC(=S)N(CCCN1CCOCC1)Cc1cccs1 | 8.5% (inactive) |
| COc1ccc(CCNCC(O)Cn2ccc3ccccc32)cc1OC (stereo not given) | -2.7% (inactive) |
| CC1(C)N=C(c2ccccn2)C(C)(C)N1O | 22.7% (inactive) |
| Cc1nc(-c2ccc(Cl)cc2)sc1C(=O)NN | 59.4% [at 5 µM] (active) |
| O=C(Nc1n[nH]c(C(F)(F)F)n1)c1cccs1 | 2.7% (inactive) |
| COc1ccc2cc(-c3[nH]ncc3CNCCn3nc(C)cc3C)ccc2c1 | 0.6% (inactive) |

| Compound | cell killing (% activity) |
| --- | --- |
| Cc1ccc(SCC(=O)c2sc(-c3ccccc3)nc2C)cc1 | 8.5% (inactive) |
| CC(C)(O)C#Cc1ncc(C(F)(F)F)cc1Cl | 3.1% (inactive) |
| O=C1CSC(c2ccccc2)N1c1nc(-c2ccc(Cl)cc2Cl)cs1 (stereo not given) | 27.7% (inactive) |
| COc1cccc(NC(=O)CC(c2ccc(OC(C)C)cc2)c2ccccc2OC)c1 (stereo not given) | 22.6% (inactive) |
| CCC(C)Cn1c(O)cc2nn(-c3nc4ccccc4s3)c(=O)c-2c1C (stereo not given) | 56% [at 5 µM] (active) |
| CCCCCC(O)c1cccc(OCc2ccc3ccccc3n2)c1 (stereo not given) | 10.7% (inactive) |
| COc1cccc(/C=N/NC(=O)c2[nH]nc3c2CCc2ccccc2-3)c1O | 57.1% (active) |
| CCc1ccccc1NC(=O)CSc1nnc(-c2ccncc2)o1 | -4.8% (inactive) |
| COc1ccc(/C=N/Nc2nc3ccccc3o2)cc1OC | 33% (inactive) |
| Clc1cccc(-c2nc(NCC3CCCO3)c3ccccc3n2)c1 (stereo not given) | -5.4% (inactive) |
| CN1CCN(CC#CCC2(O)c3ccccc3-c3ccccc32)CC1 | 1.7% (inactive) |
| CC(C)NC(=O)NCCCCCCS(C)=O (stereo not given) | 20.6% (inactive) |
| COc1ccc(CCNC2=CC(=O)CC(C)(C)C2)cc1 | 14.5% (inactive) |
| C=CCn1c(C)cc(C2=NNC(=NCC)SC2)c1C | 88.8% [at 5 µM] (active) |
| NS(=O)(=O)c1cccnc1Nc1cccc(Cl)c1 | 23% (inactive) |
| CC1CC(=S)Nc2ccccc2N1Cc1ccccc1 (stereo not given) | 16% (inactive) |
| Cc1cc(C2=NNC(=Nc3ccc(S(=O)(=O)N4CCOCC4)cc3)SC2)c(C)n1CC1CCCO1 (stereo not given) | 8.5% (inactive) |
| O=C(Nc1ccc(S(=O)(=O)Nc2nccs2)cc1)c1cccc(S(=O)(=O)N2CCOCC2)c1 | 10.1% (inactive) |
| COc1cccc(/C=N/Nc2cc(C)nc(-c3ccccc3O)n2)c1O | 21.2% (inactive) |
| CCOC(=O)CSc1nnc(-c2ccc([N+](=O)[O-])cc2)o1 | 7.7% (inactive) |
| O=c1oc(-c2ccccc2NS(=O)(=O)c2ccc(Cl)cc2)nc2ccccc12 | -12.7% (inactive) |
| CCOC(=O)c1c(/N=C/C2C(=O)CC(C)(C)CC2=O)sc(C)c1C | 14.1% (inactive) |
| O=c1cnnc(Nc2ccccc2)[nH]1 | 30.6% (inactive) |
| C=CCN(C(=O)Nc1ccc2c(c1)nc(C)n2C)c1ccccc1 | 14.1% (inactive) |

| Compound | cell killing (% activity) |
| --- | --- |
| Cn1c(=NC(=O)c2cnccn2)sc2ccccc21 | 53.2% [at 5 µM] (active) |
| Cc1nc2cc(NCc3cccs3)ccc2n1C | 1.5% (inactive) |
| CCOC(=O)c1nnn2c1nc(N1CCN(c3ccccc3)CC1)c1ccccc12 | 3.6% (inactive) |
| COc1ccccc1CNC(=O)c1ccc(SC)cc1OC | 16.9% (inactive) |
| Cc1ccc(/C=N/NC(=O)CSc2ccccn2)o1 | 28% (inactive) |
| O=C(CCN1C(=O)C2C3C=CC(C3)C2C1=O)Oc1ccc2ccccc2c1 (stereo not given) | 9.1% (inactive) |
| Clc1ccc2nc(-c3ccccc3)nc(C(Cl)Cl)c2c1 | 79.2% [at 5 µM] (active) |
| Cc1cccc(C2c3[nH]c4ccccc4c3CCN2C(=O)c2cc(-c3cccn3C)n[nH]2)n1 (stereo not given) | -11.4% (inactive) |
| COc1cccc(CNC(=O)CCC2CCCN(C(=O)c3cc(C)[nH]n3)C2)c1 (stereo not given) | 12.1% (inactive) |
| CS(=O)(=O)N(CC(=O)N/N=C/c1ccccn1)c1ccc(Oc2ccccc2)cc1 | 2.8% (inactive) |
| S=c1[nH]nc(-c2ccco2)n1/N=C/c1ccccc1 | 8% (inactive) |
| O=C(Nc1ccccc1)C1CC(=O)n2c(nc3ccccc32)N1 (stereo not given) | 1.1% (inactive) |
| CCC/C(C)=N\Nc1nc2c(c(=O)n(C)c(=O)n2C)n1C | 8% (inactive) |
| CC(=O)c1cc(-c2ccccc2)n(CC(=O)NC2CCCCC2)c1C | 6.9% (inactive) |
| S=c1[nH]nc(/C=C/c2ccccc2)o1 | -2.3% (inactive) |
| O=C(Oc1ccccc1)c1ccc2nccnc2c1 | 25.8% (inactive) |
| Fc1ccccc1Cc1ccc(Cl)nn1 | 22.4% (inactive) |
| CC1(C)COC(c2cccn2Cc2ccccc2Cl)=N1 | 3.7% (inactive) |
| O=C(/C=C/c1ccccc1)Oc1coc(CSc2ncccn2)cc1=O | 5.1% (inactive) |
| O=C(CSc1nnc(-c2ccc([N+](=O)[O-])cc2)o1)Nc1ccccn1 | 51% [at 5 µM] (active) |
| COc1ccc(OC)c(NC(=O)N[C@H](Cc2ccccc2)C(=O)NN)c1 | -4.7% (inactive) |
| O=C(c1cn(-c2ccccc2)nc1-c1cc2ccccc2oc1=O)N1CCOCC1 | 28.2% (inactive) |
| NS(=O)(=O)c1ccc(NC(=S)Nc2ccc(Br)c(Cl)c2)cc1 | 12% (inactive) |
